According to the supplement of paper PMC6555819:

Legend:
Assay in all cases: PBM binding z-score (relative to random genomic background probes); higher = stronger binding; sequences stand for … in GC…GCGATTGACAGCGTAGAATGAAGG
[1] = test system: RARb homodimer (NR concentration 270 nM)
Summary of the method: (§1)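 Binding z-scores take random background probes as their reference. They come from custom Agilent 4×180K protein-binding microarrays incubated 1 h with ligand-free nuclear receptor dimers, with antibodies against each partner (one per run) detecting binding. Scanned fluorescence was regression-normalized.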

[2] = test system: RARg:RXRa (NR concentration 270 nM, RXRa partner concentration 90 nM)
Summary of the method: as §1

[3] = test system: RARg homodimer (NR concentration 270 nM)
Summary of the method: as §1

[4] = test system: RXRa DBDmut IVT, anti-RXR (DBD mutation: RXRa K156A/R161A, NR concentration 90 nM)
Summary of the method: as §1

[5] = test system: RXRa homodimer (NR concentration 180 nM)
Summary of the method: as §1

[6] = test system: THRa:RXRa (NR concentration 90 nM, RXRa partner concentration 90 nM)
Summary of the method: as §1

[7] = test system: THRa homodimer (NR concentration 90 nM)
Summary of the method: as §1

[8] = test system: VDR homodimer (NR concentration 270 nM)
Summary of the method: as §1

Sequence	PBM binding z-score [1]	PBM binding z-score [2]	PBM binding z-score [3]	PBM binding z-score [4]	PBM binding z-score [5]	PBM binding z-score [6]	PBM binding z-score [7]	PBM binding z-score [8]
ATCTCTAGGTATAGTTCAGTGAAAGATCGATAGA	1.4	0.857	1	0.996	0.686	0.473	0.453	1.12
GCTCGGAGGACTAGGTCAGAGCTTTGTCCGTAGA	1.4	0.32	0.804	-0.871	-0.228	0.731	-0.465	-0.906
TCTTGTAGATCAATACAGGTTAAGAAAGTGCGCT	0.644	0.423	0.26	1.25	0.787	1.46	-0.0772	0.463
TCTGCTATGTCAGTTGGTCAGCTAACGAGCTGCC	0.0404	-0.0925	-0.134	0.0834	-0.0847	-0.538	-1.16	-0.982
ACAGACAGGTGAGTGAAGGGAACTCAGCTGGACG	-0.231	0.199	0.0505	-0.777	0.39	0.0282	-0.679	-0.331
GATCGGAGGACAAGGTCAGAGCTTTGTCCGTAGA	3.27	3.05	3.57	0.217	2.48	2.94	1.33	0.466
GCTGCCAGGTCAGGTTGGTCAGCTAACGGGTACG	2.65	2.55	3.29	0.47	1.5	2.51	1.16	0.33
TGAATGAGGTTAAAGATCAGGGATCGTGGCGTCG	0.409	2.25	1.11	0.89	3.63	2.33	0.0472	-0.0606
CCTTTCGGGTCACTGACAGGTTATAGCATTTGGA	3.44	5.76	4.91	2.55	5.16	4.17	2.95	1.19
AGAATGAGGTTAACATCAGGGAAACAGAATACAT	0.933	2.72	2.01	1.29	3.24	2.91	0.858	0.64
CATCCAAGGTCATAGGAGGTCAGTGAAGACAGAT	5.07	7.02	7.22	3.91	7.03	5.14	3.35	5.28
CCTTCTAGGTCAATGGTCAGCTAAAGCAGCTCGC	2.97	3.53	4.58	1.88	2.35	2.71	1.37	0.249
CAAACTCGGTCAAGGTCAAAGTCGGTTTGTGCCA	4.47	5.26	5.55	2.48	4.82	4	3.53	4.43
GCTATTAGTTGAAAGGACAACCGAATGATTCTCG	1.25	0.533	1.2	0.922	0.0459	0.487	0.292	0.311
CCTACTGGGCCATGGTCATTGATCAGTCAAAGCA	0.781	0.494	0.374	-1.27	-0.0481	0.0106	-0.543	-0.137
TCTTGTAGATTAATAGAGGTTAAGAAAGTGCGCT	1.51	0.95	0.856	1.23	1.66	1.81	-0.0934	0.699
ATCTCTAGGTAACCAAGTGCAGTGAATGCCGAAC	0.232	0.129	0.205	0.0153	0.0437	0.515	0.223	0.337
TCTTGTAGATCATAGGTTAAGAAAGCCGAAGCCT	0.203	0.785	0.187	0.657	1.34	0.458	-0.386	-0.05
GCGATTAGTTGAAAGGGCAACCGAATGATTCTCG	1.82	1.14	1	0.582	1.27	0.405	-0.273	0.184
CGTCCAATGTCAATGCTAGGTCAGTGAAAGCATT	2.73	3.07	1.98	0.448	0.676	2.23	0.915	0.181
CCGACTGGGGCAAGGTTCCCATAACGCACAGCCA	0.27	0.259	0.433	-0.627	0.314	-0.0449	-0.119	-0.153
TCATATAGGTAAAAGGTGAAAGGCGGTGTGGTAA	1.54	1.65	0.736	1.76	2.97	1.56	0.329	0.251
GCTGCTAGGTCAGCTTGGTCAGCTAACGGGTACG	2.8	2.8	3.88	0.514	1.1	1.73	0.547	-0.161
CCTACTGGGCCATCAGGTCGTTGATATCAACGTT	0.879	0.238	0.401	0.0318	0.133	1.42	1.06	0.424
ATCTCTAGGTATAGATAGTTCAGTGAATGCAAAT	0.907	0.662	0.781	0.321	0.447	0.433	-0.135	0.864
TAGCCTTGGTCATTCAGGGGCCAGTATAGAAAGC	1.09	2.02	0.792	-0.76	0.416	0.75	-0.852	-0.456

Sequence	PBM binding z-score [1]	PBM binding z-score [2]	PBM binding z-score [3]	PBM binding z-score [4]	PBM binding z-score [5]	PBM binding z-score [6]	PBM binding z-score [7]	PBM binding z-score [8]
TCGAGTAGGTTAGGCGGGGCATTCAGCCAACATA	0.241	0.2	-0.0839	-0.0244	0.0673	0.994	-0.341	0.0165
CCTGCTGGGTCATGGTCAGCTAATCTACAGTATG	2.6	3.56	3.65	0.81	2.88	2.04	0.0617	-0.0341
GCGACTGGGGCAAAGCAGGGTACCATAAGGTTGG	0.665	0.296	0.341	-0.678	0.287	1.61	-0.383	-0.139
CAAACTAGGTCAAGAGGACAAAGTCCGCTTCCCG	3.78	4.36	5.19	1.45	2.74	3	1.29	0.916
TCTTGTAGATCAATAAAGGTTAAGAAAGTGCGCT	1.87	1.1	0.821	1.1	1.72	2.05	-0.219	0.571
AGTCAAAGTTCATCTAGGTAGCGTAAGATATGCT	3.79	5.6	5.81	4.63	4.48	2.62	-0.478	5.34
ATCGAAAGGTCGACGAGGTGAGTATACACCGTTT	3.04	4.03	3.9	1.38	4.46	3.84	0.669	0.929
AGAATAAGGTTAAGATCAGGGAAACAGAATACAT	1.25	2.16	1.8	0.838	2.38	2.66	1.26	0.515
ACAGACAGGTGATGAAGGTAACTAAGGCTATCAT	0.434	0.422	0.552	-0.521	0.185	1.28	0.245	-0.317
ACAGACAGGTGGGTGAAGGTAACTCAGCTGGACG	0.378	0.052	0.248	-0.598	0.193	0.52	-0.174	-0.176
CTCGAAAGGTCGGTTGAGGTGAGTATACGGATAA	2.15	2.63	2.54	0.556	1.95	5.09	1.33	0.68
ACTTACGGGTCAACGAGGTTATAGCCCGCGTATA	3.68	5.54	4.99	2.37	6.11	3.97	1.14	3.48
TCTACTTGGTCAAAGGTCACACACTCGAAATGCG	5.11	7.2	6.3	2.19	8.15	4.24	2.7	2.68
TCTCGGAGGACTCGAAGGTCAGAGCTTTCCAGAG	2.73	1.7	1.24	0.262	1.41	1.65	-0.0603	-0.0798
CAAACTAGGTCACAGAGATCAAAGTCCGTGCGTA	3.1	4.52	4.87	1.59	3.84	3.28	1.27	0.964
GCTGCTAGGTCAGGTTGGGCAGCTAACGGGTACG	2.36	2.43	3.88	0.101	0.717	1.91	0.583	0.178
GCTAGCAGGCCATTGGGGTCACTCAATGACGGGC	3.44	3.98	3.1	0.8	4.7	3.84	2.39	4.55
TCTTGTAGATCAATAGAGGTTAAGCAAGTGCGCT	1.25	0.719	0.343	0.564	1.32	2.68	-0.555	0.376
TAGCCTAGGTCATGCGGGCCCGTATAGTGTCGGC	2.9	3.77	4.19	0.324	3.06	3.06	1.33	0.149
GCTGCTAGGTCAGGTTGGTCAGGTAACGGGTACG	2.89	2.59	3.55	0.37	1.06	2.32	2.02	0.789
CTCGAAAGGTCGTGCTAAGGTGAGTATACCAAAC	3.37	6.03	4.31	2.01	5.25	4.61	1.79	1.29
ATATGTAGGTTATCAGGTCATTCAGTTTGCGCAT	3.6	3.19	2.93	1.91	3.12	3.72	3.81	3.81
GCTATTAGTTGAAATGGCAACCGAATGATTCTCG	-0.503	-0.0997	0.311	0.893	-0.164	-0.279	-0.241	0.0264
CGAACGAGGGCATGAGTTGATGGCAAATGCCGAT	0.659	1.25	1.6	2.05	0.973	1.08	-0.389	1.31
TCAGACAGGTGAAAGTAACTCAGGTACGCAGTCG	0.326	0.474	0.598	1.01	0.974	0.472	-0.0578	-0.0124
CCTTACGGGTCACGAGGTAATAGCACGACGAGCG	3.32	5.87	5.34	1.67	6.56	3.52	0.849	0.979
